Reference: PubChem BioAssay (NCI)
About 83,000 compounds went through this panel and 20% of them were active in at least one assay; those are over-represented in the sample as a whole.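 Values shown are percent growth following 48 h exposure of cells in 96-well plates to a single concentration of compound; below 10 was considered active.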 Values without a mark were called inactive. Activity calls are given as the source filed them.

Experiments:
Test in all cases: NCI-60 one-dose screen, 48 h (100 = growth as untreated, 0 = no growth, -100 = all killed)
Conditions in all cases: 10 µM unless noted
T-47D breast = tested on: T-47D breast
MDA-MB-435 melanoma = tested on: MDA-MB-435 melanoma
SW-620 colon = tested on: SW-620 colon
MCF7 breast = tested on: MCF7 breast
HCT-116 colon = tested on: HCT-116 colon
HCC-2998 colon = tested on: HCC-2998 colon
KM12 colon = tested on: KM12 colon
BT-549 breast = tested on: BT-549 breast

Compound | growth (T-47D breast) | growth (MDA-MB-435 melanoma) | growth (SW-620 colon) | growth (MCF7 breast) | growth (HCT-116 colon) | growth (HCC-2998 colon) | growth (KM12 colon) | growth (BT-549 breast) [%]
COc1cc(C2C3=C(COC3=O)N(CCO)c3cc4c(cc32)OCCO4)cc(OC)c1OC (centres undefined) | 67.2% | -32.8% (active) | 11.9% | 11.2% | 0.547% (active) | -0.511% (active) | -28.6% (active) | 
COc1ccc(Nc2ncccc2NC(=O)c2cn(Cc3cccc(Oc4ccccc4)c3)nn2)cc1OC | 49.2% | 4.74% (active) | 73% | 48.5% | 80.7% | 88.1% | 57.6% | 
COc1cc2c(c(OC)c1OC)C(=O)CC(c1cccc(NC(=O)c3ccccc3Br)c1)O2 (centres undefined) | 65.7% | 92.5% | 97.3% | 78.2% | 75.6% | 106% | 103% | 
COC(=O)Cc1nc(C#N)c(N(C)C)o1 | 89.6% | 103% | 95.9% | 94.9% | 97.1% | 103% | 94.7% | 
COc1ccc(C2CC(c3ccc4c(c3)OCO4)=Nc3c(N)ncnc3N2)cc1 (centres undefined) | 84.9% | 105% | 95.9% | 90.6% | 98.5% | 92.4% | 100% | 
C/C(=C(/c1ccc(Cl)cc1)c1ccc(OCCCN(C)C)cc1)c1ccc(Cl)cc1 | 69.1% | 92.6% | 64% | 34.3% | 52.4% | 101% | 79.9% | 
CCOC(=O)c1c(NC(=O)CSc2n[nH]c3nc4ccccc4n23)sc(CC)c1C | 97.1% | 103% | 104% | 91.9% | 93.9% | 105% | 98.3% | 
C=CC(=O)NCCOc1cccc(Nc2cc(NCCCNC(=O)C3CCC3)c(Br)cn2)c1 | -10.5% (active) | -1.47% (active) | 2.26% (active) | 1.91% (active) | 4.97% (active) | -43.7% (active) | 5.83% (active) | 
COc1cc(Nc2ncccc2NC(=O)c2cn(Cc3cccc(Oc4ccccc4)c3)nn2)cc(OC)c1 | 65% | -6.08% (active) | 86.1% | 49.3% | 91.1% | 71.6% | 62.2% | 
O=C(Nc1cccnc1Nc1ccc(Cl)cc1)c1cn(Cc2ccc(F)cc2)nn1 | 90.5% | 97.2% | 114% | 92.8% | 84.6% | 100% | 102% | 
C=CCn1c(SCC(=O)Nc2ccc(C(=O)/C=C/c3ccc(OC)cc3)cc2)nnc1-c1ccccc1 | 57.3% |  | 97.7% | 20% | 9.87% (active) | 102% | 82.6% | 
Cn1cc(-c2nonc2-c2c[nH]c3ccccc23)c2ccccc21 | 25.9% |  | 22.4% | 14.3% | 5.44% (active) | 11.1% | 7.64% (active) | 
O=C(O)CCCc1cnc2c3sccc3nc(SCc3c(Cl)cccc3Cl)n12 | 24.9% | 6.44% (active) | 27.3% | 26.5% | 21.7% | 81.1% | 21.7% | 
CN(CCC#N)c1ccc(/C=C2\NC(=O)NC2=O)cc1 | 112% | 93.1% | 99.8% | 102% | 91.2% | 96.7% | 101% | 
COC(=O)c1c2c(n3ccc(C)cc13)C(=O)c1ccccc1C2=O | 82% | 93.4% | 54.3% | 55.9% | 41.6% | 94.6% | 59.4% | 
O=C(Nc1ccccc1)c1sc(-c2ccccc2)cc1O | 101% | 90% | 102% | 78.9% | 96.5% | 101% | 85.1% | 
CCOC(=O)c1c(C)nc2c(c1N)CC(=O)N2Cc1cc(OC)c(OC)c(OC)c1 | 28.7% | 4.24% (active) | 33.4% | 26.9% | 20.5% | 65.6% | 30.1% | 
CCOC(=O)CSc1nc2sc3c(c2c(=O)n1-c1ccc([N+](=O)[O-])cc1)CCCCC3 | 76.7% | 77.3% | 81.3% | 76.2% | 51.3% | 82% | 89.7% | 
Cn1cc(-c2csc(-c3cn(C(=O)OC(C)(C)C)c4ccccc34)n2)c2ccnc(Cl)c21 | 29.1% | 78.8% | 56.2% | 33.3% | 30% | 83.5% | 50.4% | 
CCCCCCCCn1ccc2cc(NC(=O)Cn3cc(CN4CCCCCC4)nn3)ccc21 | -47.4% (active) | -85.3% (active) | -78.3% (active) | -23.2% (active) | -77.3% (active) | -80.9% (active) | -27.8% (active) | 
COC1=CC(c2ccc[nH]2)=N/C1=C\c1[nH]c(C)c(CC(=O)OCc2ccccc2)c1C | -28.6% (active) | -21.3% (active) | -6.46% (active) | 4.14% (active) | -35% (active) | 13.4% | -9.28% (active) | 
NC(=O)c1c(NC(=O)c2ccc(Cl)cc2)sc2c1CCC(=O)C2 | 35.9% | 94.5% | 12.7% | 57.8% | 8.72% (active) | 104% | 42.1% | 
COc1ccc(-c2nnc(SCC(=O)Nc3ccc(/C(C)=N\O)cc3)n2-c2ccccc2)cc1OC | 68% | 104% | 115% | 69.2% | 69.2% | 94% | 106% | 
CN(C)c1ccc(C(=NO)c2ccc(N(C)C)cc2)cc1 | 45.8% | -43.2% (active) | 13.4% | 32.6% | 18.5% | 58.6% | 13.6% | 
COc1ccc2[nH]cc(-c3nc(-c4cn(C)c5ccncc45)cs3)c2c1 | 92.1% |  | -56.9% (active) | -39.4% (active) | -83.8% (active) | -38.9% (active) | -31.8% (active) | 
CCN(CC)CCNC(=O)c1ccc(-c2nc3ccc4[nH]ncc4c3c3c2CCCC3)cc1 |  | 42.9% | 28.4% | 62.4% | 24.1% | 84.3% | 46.2% | 59.5
